Our source for the inhibition values is ChEMBL document CHEMBL1961873, “Compounds: GSK PKIS; Assays: Nanosyn kinase panel” (2012).

The structures appear in SMILES notation.

Cyclin-dependent kinase 4 (Homo sapiens), sequence (P11802 whole entry): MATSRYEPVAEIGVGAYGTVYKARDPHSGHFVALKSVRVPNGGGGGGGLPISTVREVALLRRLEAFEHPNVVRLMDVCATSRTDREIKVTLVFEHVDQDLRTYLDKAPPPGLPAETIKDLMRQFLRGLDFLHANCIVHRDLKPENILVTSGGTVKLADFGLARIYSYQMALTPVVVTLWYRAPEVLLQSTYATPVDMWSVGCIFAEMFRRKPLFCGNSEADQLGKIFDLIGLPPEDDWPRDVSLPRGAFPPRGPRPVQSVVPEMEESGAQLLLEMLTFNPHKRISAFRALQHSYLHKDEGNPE

This experiment has as its target Cyclin-dependent kinase 4 (Homo sapiens) (UniProt P11802). The settings on record: at 0.1 µM.
In the case of `CN(c1ccc(NC(=O)Nc2c(Cl)cccc2Cl)cc1)c1ccnc(Nc2cccc(CS(C)(=O)=O)c2)n1`, the inhibition (usually the change of the read-out against control, counted positive when it falls) was -0.86%.
For `CCS(=O)(=O)c1ccc(OC)c(Nc2ncc(-c3cccc(-c4ccccc4F)c3)o2)c1` the value was 0.53%; for `CS(=O)(=O)CCNCc1ccc(-c2ccc3ncnc(Nc4ccc(OCc5ccccc5)c(Br)c4)c3c2)o1`, -1.53%.
For `N#Cc1ccc(Oc2nccc(-c3c(-c4ccc(F)cc4)ncn3C3CCNCC3)n2)cc1` the value was 0.98%; for `Fc1ccc(-c2ncn(C3CCNCC3)c2-c2ccnc(Oc3ccc4c(c3)OCO4)n2)cc1`, 1.48%.
For `COc1cc(N2CCN(C(C)C)CC2)ccc1Nc1nc(Nc2ccc(F)cc2C(=O)NC[C@@H](O)CO)c2cc[nH]c2n1` the value was -2.67%; for `O=C1NC(=O)C(c2cccc(Cl)c2)=C1Nc1ccc(Cl)c(C(=O)O)c1`, 1.47%.
With `NC(=O)c1cc(-c2ccncc2)cc(-c2ccccc2)c1N`, the inhibition was found to be 2.8%.
`CS(=O)(=O)CCNCc1cc(-c2cc3c(Nc4ccc(OCc5cccc(F)c5)c(Cl)c4)ncnc3s2)cs1`: the inhibition is 2.57%.
For `Cc1ccc(C(=O)NC2CCC2)cc1-c1ccc(C(=O)NCC2CC2)cc1` the value was 2.48%.
For `NC(=O)c1cc(-c2ccc(F)cc2)cc(-c2ccncc2)c1N` the value was 4.11%; for `O=C(Nc1n[nH]c2cc(-c3ccccc3)ccc12)C1CC1`, 3.5%; for `O=C(Nc1n[nH]c2nc(-c3ccc(O)cc3)c(Br)cc12)C1CC1`, 42%.
For `C/C(Nc1ccc(S(N)(=O)=O)cc1)=C1/C(=O)Nc2ccccc21` the value was 3.5%.
As for `O=C1Nc2ccccc2/C1=C/Nc1ccc(-n2cncn2)cc1`, the inhibition amounted to 9.53%.
As for `CCc1nccc2c1nc(-c1nonc1N)n2CC`, the inhibition amounted to 1.93%.
Take `CCN(CC)Cc1ccc(Nc2nccc(-c3cnn4ncccc34)n2)cc1`: the inhibition was determined as 53.8%.
`Fc1ccc(-c2ncn(C3CCNCC3)c2-c2ccnc(Oc3ccc(F)c(F)c3)n2)cc1`: the inhibition was found to be 0.19%.
Consider `C[C@@H](Oc1cc(-n2cnc3ccc(OCC4CCN(C)CC4)cc32)sc1C(N)=O)c1ccccc1Cl`, for which the inhibition worked out at 2.79%.
For `COc1ccc2cc(-c3c(-c4ccncc4)nc(-c4ccc([S+](C)[O-])cc4C)n3C)ccc2c1` (centres undefined) the value was 2.2%.
For `CN1CCN(CCCNc2nc3ccc(Oc4ccc(NC(=O)Nc5cc(C(F)(F)F)ccc5F)cc4)cc3[nH]2)CC1` the value was -3.04%.
The value for `Nc1nccc(-c2c(-c3ccc(F)cc3)ncn2C2CCC(O)CC2)n1` (centres undefined) was 0.24%.
`c1ccc(Oc2ccc(Nc3ncc(-c4ccccc4)o3)cc2)cc1`: the inhibition is 1.05%.
For `COc1ccc(-c2ccc3c(NC(=O)C4CC4)n[nH]c3n2)cc1` the value was 1.65%; for `O=C(Nc1n[nH]c2nc(-c3ccco3)ccc12)C1CC1`, 1.89%.
The value for `CCS(=O)(=O)c1ccc(OC)c(Nc2ncc(-c3ccccc3Cl)o2)c1` was -0.77%; that for `CN(C)c1ccc2c(c1)/C(=C/Nc1ccc(S(N)(=O)=O)cc1)C(=O)N2` was 11.3%; that for `CN(C)CCCNc1nccc(-c2c(-c3ccc(F)cc3)nn3cc(C(F)(F)F)ccc23)n1` was -2.82%.
Consider `CCC(=O)Nc1ccc(C)c(-c2ccc(C(=O)NCC3CC3)cc2)c1`, for which the inhibition was 3.38%.
The value for `NS(=O)(=O)c1ccc(Nc2cc(-c3ccc(O)c(F)c3)n[nH]2)cc1` was 3.31%; that for `COc1cc2ncn(-c3cc(OCCc4ccccc4)c(C(N)=O)s3)c2cc1OC` was 1.86%.
The value for `Cc1ccc(C(=O)NC(C)C)cc1-c1ccc(C(=O)NCC2CC2)cc1` was -0.49%; that for `NCc1ccc(-n2c(-c3nonc3N)nc3cnccc32)cc1` was 5.03%; that for `COc1cc(Nc2ncc3c(C)nc(-c4cccc(C(F)(F)F)c4)n3n2)cc(OC)c1OC` was 1.78%.
